Measured values as given in the supplement of paper PMC11001985.

The targets below were run with C#CCNC(=O)CCSSCCC(=O)NCCc1ccc(C=O)c(C=O)c1 (assay: lysine labeling ratio R10:1 (500 µM / 50 µM probe), SILAC-ABPP in living cells; higher = lower intrinsic lysine reactivity toward the probe, active = 2 or less). Details: HeLa; probe concentrations 500 vs 50 µM.
Summary of the method: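 For each lysine, R is the median over forward and reverse replicates of the filtered median MS1 peptide ratio of high probe to low probe. The probe, an alkyne-tagged, disulfide-linked lysine probe, was given at 500 µM or 50 µM to living SILAC light and heavy HeLa cells in PBS at room temperature, with label swaps. Values are capped at 20.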

Sequence of UniProt P62258 (P62258 whole entry): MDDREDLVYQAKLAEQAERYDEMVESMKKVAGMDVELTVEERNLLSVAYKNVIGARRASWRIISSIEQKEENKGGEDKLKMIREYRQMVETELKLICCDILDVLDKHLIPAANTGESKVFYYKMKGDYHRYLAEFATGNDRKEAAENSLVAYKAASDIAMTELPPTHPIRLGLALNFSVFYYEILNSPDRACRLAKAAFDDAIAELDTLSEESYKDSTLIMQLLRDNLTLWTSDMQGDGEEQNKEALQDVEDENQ
Sequence of UniProt P35052 (P35052 whole entry): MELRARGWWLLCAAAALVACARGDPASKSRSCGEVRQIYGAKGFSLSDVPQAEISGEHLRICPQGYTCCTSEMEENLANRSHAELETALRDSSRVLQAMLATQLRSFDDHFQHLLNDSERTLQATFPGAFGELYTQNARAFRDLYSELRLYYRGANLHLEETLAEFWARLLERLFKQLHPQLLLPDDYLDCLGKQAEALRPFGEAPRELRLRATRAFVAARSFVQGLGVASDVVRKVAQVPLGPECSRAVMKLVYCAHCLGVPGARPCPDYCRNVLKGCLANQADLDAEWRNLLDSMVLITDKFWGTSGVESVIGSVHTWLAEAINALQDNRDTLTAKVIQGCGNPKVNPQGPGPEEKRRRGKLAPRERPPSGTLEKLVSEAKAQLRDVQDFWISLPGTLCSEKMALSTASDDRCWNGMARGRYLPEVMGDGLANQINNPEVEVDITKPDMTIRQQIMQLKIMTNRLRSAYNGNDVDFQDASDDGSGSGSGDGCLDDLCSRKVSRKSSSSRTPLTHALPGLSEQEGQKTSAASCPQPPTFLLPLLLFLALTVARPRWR
Sequence of UniProt P04083 (P04083 whole entry): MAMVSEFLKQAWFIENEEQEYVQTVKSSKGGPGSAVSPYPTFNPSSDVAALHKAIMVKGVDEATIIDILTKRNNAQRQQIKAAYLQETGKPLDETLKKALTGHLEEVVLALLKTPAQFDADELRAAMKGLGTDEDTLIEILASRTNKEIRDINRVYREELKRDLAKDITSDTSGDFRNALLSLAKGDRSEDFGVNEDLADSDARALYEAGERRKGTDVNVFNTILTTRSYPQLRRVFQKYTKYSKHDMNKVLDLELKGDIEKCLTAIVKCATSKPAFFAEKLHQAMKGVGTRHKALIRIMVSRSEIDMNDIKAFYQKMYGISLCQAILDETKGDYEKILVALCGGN
Sequence of UniProt O60701 (O60701 whole entry): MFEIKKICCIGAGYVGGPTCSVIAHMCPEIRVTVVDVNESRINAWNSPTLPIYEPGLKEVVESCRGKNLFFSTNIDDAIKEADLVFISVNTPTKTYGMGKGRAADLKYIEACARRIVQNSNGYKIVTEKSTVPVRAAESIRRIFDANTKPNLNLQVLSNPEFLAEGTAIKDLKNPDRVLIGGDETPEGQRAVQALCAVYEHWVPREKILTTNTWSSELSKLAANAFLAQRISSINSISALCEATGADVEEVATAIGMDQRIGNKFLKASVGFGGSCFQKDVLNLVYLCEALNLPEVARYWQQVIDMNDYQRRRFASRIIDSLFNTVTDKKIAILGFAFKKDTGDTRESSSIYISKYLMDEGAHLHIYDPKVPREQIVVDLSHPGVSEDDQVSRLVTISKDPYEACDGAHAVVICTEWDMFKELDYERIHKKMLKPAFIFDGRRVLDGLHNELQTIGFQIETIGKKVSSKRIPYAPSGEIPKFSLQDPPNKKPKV
Sequence of UniProt P27348 (P27348 whole entry): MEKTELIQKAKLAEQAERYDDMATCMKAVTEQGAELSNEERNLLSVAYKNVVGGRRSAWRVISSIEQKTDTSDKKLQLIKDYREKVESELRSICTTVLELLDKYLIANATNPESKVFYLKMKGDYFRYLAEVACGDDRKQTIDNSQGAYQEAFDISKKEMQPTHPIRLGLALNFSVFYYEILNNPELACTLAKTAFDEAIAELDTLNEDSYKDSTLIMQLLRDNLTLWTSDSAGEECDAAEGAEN
Sequence of UniProt Q13813 (Q13813 whole entry): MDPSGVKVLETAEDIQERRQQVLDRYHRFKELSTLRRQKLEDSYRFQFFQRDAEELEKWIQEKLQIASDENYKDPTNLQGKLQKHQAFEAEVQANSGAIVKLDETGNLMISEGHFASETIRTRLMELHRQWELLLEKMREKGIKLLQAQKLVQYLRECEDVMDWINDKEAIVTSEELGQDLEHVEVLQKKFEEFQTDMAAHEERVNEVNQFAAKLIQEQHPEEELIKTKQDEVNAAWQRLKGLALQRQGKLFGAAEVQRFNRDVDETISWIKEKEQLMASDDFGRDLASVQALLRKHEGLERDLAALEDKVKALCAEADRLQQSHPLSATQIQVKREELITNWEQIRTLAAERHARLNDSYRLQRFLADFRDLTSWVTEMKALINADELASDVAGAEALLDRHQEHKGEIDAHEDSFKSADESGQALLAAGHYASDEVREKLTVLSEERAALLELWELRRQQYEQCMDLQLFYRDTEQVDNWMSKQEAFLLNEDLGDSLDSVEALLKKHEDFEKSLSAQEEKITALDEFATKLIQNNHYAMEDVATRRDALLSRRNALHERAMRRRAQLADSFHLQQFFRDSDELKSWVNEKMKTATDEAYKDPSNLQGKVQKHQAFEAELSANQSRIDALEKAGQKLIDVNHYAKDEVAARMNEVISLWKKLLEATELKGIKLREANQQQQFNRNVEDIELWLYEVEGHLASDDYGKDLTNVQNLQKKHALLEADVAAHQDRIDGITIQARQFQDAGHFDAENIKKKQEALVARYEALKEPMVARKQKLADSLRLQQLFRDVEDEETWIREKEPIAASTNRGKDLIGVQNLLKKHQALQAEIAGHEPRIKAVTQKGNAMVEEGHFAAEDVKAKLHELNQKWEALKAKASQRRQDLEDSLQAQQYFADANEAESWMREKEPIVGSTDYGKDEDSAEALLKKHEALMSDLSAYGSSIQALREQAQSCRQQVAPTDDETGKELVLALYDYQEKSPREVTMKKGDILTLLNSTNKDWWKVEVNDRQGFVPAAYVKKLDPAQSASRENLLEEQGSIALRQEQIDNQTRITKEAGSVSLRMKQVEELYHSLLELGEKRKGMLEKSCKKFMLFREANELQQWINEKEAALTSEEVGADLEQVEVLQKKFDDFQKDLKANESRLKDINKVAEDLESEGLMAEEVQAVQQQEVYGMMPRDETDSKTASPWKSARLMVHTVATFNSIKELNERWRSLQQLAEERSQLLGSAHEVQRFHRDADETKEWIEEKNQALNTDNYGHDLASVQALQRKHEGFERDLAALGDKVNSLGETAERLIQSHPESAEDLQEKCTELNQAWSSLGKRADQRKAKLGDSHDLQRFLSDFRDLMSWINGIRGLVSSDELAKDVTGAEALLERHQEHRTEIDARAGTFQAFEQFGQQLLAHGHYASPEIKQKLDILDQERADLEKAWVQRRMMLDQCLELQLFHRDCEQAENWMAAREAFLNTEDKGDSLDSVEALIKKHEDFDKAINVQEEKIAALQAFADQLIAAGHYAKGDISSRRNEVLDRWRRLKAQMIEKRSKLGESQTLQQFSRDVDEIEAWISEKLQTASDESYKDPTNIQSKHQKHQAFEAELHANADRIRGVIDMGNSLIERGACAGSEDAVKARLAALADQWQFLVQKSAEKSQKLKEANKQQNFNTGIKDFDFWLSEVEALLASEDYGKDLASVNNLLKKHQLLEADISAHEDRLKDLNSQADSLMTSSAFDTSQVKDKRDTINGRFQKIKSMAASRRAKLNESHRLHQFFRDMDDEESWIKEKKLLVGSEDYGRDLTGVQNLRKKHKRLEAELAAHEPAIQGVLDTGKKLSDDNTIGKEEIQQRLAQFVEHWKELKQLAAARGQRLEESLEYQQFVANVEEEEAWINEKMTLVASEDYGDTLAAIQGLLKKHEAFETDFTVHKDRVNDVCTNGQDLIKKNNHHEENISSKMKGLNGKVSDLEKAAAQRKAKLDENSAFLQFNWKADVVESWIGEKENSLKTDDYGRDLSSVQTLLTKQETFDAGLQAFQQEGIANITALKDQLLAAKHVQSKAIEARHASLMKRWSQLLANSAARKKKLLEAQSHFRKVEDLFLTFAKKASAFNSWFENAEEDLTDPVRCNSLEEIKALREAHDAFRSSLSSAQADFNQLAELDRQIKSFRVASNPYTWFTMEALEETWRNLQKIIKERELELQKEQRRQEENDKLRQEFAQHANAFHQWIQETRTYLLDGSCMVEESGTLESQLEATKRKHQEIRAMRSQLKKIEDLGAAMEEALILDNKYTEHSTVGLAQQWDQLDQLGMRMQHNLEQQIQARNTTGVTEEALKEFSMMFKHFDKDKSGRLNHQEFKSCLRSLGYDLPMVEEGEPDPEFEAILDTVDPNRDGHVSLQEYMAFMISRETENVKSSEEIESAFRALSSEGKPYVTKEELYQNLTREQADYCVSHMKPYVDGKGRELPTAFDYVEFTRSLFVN
Sequence of UniProt P29401 (P29401 whole entry): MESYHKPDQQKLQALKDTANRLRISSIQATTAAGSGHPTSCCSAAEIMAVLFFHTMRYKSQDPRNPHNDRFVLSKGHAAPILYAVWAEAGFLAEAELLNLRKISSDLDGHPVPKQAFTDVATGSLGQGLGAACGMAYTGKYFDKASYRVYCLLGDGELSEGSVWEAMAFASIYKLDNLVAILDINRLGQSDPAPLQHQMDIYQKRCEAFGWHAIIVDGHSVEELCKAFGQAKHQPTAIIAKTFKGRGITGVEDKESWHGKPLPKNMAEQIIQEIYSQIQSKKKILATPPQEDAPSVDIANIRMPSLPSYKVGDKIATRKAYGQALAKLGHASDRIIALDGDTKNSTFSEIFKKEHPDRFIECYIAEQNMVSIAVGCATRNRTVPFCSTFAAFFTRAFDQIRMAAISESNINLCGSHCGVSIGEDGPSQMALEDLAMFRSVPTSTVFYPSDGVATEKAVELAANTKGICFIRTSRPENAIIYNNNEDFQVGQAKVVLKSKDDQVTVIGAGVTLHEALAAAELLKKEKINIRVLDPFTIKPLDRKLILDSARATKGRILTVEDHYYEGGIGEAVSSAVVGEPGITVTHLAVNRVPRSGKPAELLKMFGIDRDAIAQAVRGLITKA

Row | Target | lysine labeling ratio R10:1
1 | IGF2R (lysine site: K1862) (UniProt P11717) | 1.81 (active)
2 | GPC1 (lysine site: K277) (UniProt P35052) | 2.26 (inactive)
3 | PDIA6 (lysine site: K150) (UniProt Q15084) | 4.08 (inactive)
4 | SPTAN1 (lysine site: K1546) (UniProt Q13813) | 0.8 (active)
5 | HNRNPM (lysine site: K651) (UniProt P52272) | 2.28 (inactive)
6 | TKT (lysine site: K310) (UniProt P29401) | 7.45 (inactive)
7 | UniProt P09758 (lysine site: K231) | 4.22 (inactive)
8 | UniProt P07437 (lysine site: K58) | 2.92 (inactive)
9 | PLXNB2 (lysine site: K1110) (UniProt O15031) | 4.66 (inactive)
10 | UniProt P62899 (lysine site: K31) | 1.97 (active)
11 | EPRS (lysine site: K435) (UniProt P07814) | 2.68 (inactive)
12 | HEG1 (lysine site: K1073) (UniProt Q9ULI3) | 3.38 (inactive)
13 | ANXA1 (lysine site: K166) (UniProt P04083) | 1.32 (active)
14 | YWHAQ (lysine site: K80) (UniProt P27348) | 3.11 (inactive)
15 | ENG (lysine site: K513) (UniProt P17813) | 4.09 (inactive)
16 | UGDH (lysine site: K173) (UniProt O60701) | 1.43 (active)
17 | UniProt P62258 (lysine site: K12) | 7.18 (inactive)
